# Bioassay records: PubChem, National Center for Advancing Translational Sciences (NCATS)
# Only some compounds are listed: those with a hit (about 0.95% of all), similar ones and a draw of the others.
# Rhodamine autofl: qHTS Assay for Spectroscopic Profiling in Rhodamine Spectral Region. Rhodamine-region fluorescence, 547/598 nm, Tris buffer; hits give high values. max dye-equivalent concentration, M. 59,000 tested, 0.05% active. AID 594, 2007; in the data active means max dye-equivalent concentration above about 11 nM; inconclusive means between about 1.1 nM and that limit
#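 Compound fluorescence in 100 mM Tris, pH 8.0, read after 15 min at room temperature with 547 nm excitation and 598 nm emission. Output is dye-equivalent concentration from an on-plate rhodamine standard series.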
# Resorufin autofl: qHTS Assay for Spectroscopic Profiling in Resorufin Spectral Region | 59,000 tested, 0.04% active | Compound fluorescence, resorufin region 547/598 nm, buffer; hits give high values | max dye-equivalent concentration, M
#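 Dye-equivalent concentration values derive from comparing each well's 547/598 nm fluorescence against resorufin standards included on every plate. Incubation was 15 min at room temperature in 100 mM Tris, pH 8.0.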
# TexasRed autofl: qHTS Assay for Spectroscopic Profiling in Texas Red Spectral Region; 59,000 tested, 0.06% active; AID 587, 2007; max dye-equivalent concentration, M; Compound fluorescence, Texas Red channel, 547/618 nm; hits give high values; in the data active means max dye-equivalent concentration above about 10 nM; inconclusive means between about 1.1 nM and that limit
#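 Fluorescence at ex 547/em 618 nm, normalized against an on-plate Texas Red standard series to give dye-equivalent concentration per compound concentration. Buffer 100 mM Tris, pH 8.0; 15 min RT incubation before CCD imaging.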
# A647 autofl: qHTS Assay for Spectroscopic Profiling in A647 Spectral Region | max dye-equivalent concentration, M | 59,000 tested, under 10 active | Compound fluorescence, A647 channel (570/671 nm), Tris buffer
#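 Compound fluorescence was measured in 100 mM Tris buffer, pH 8.0, after 15 min at room temperature, using 570 nm excitation and 671 nm emission filters. Signal was normalized to a per-plate Alexa 647 standard curve and expressed as dye-equivalent concentration at each compound concentration.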
# A488 autofl: qHTS Assay for Spectroscopic Profiling in A488 Spectral Region | compound autofluorescence, A488 spectral region, dye equivalency; Compound Type: qHTS ECL - MLSMR | max dye equivalency, M | 59,000 tested, 0.1% active
#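 Autofluorescence read at ex 480/em 540 nm after 15 min RT in 100 mM Tris pH 8.0; compound signal normalized to A488 standard series on each plate, reported as dye-equivalent concentration at each test concentration.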
# Fluorescein autfl: qHTS Assay for Spectroscopic Profiling in Fluorescein Spectral Region | Compound autofluorescence, 480/540 nm, fluorescein-equivalent; hits give high values | max fluorescein-equivalent concentration, M | 59,000 tested, 0.91% active; in the data active means max fluorescein-equivalent concentration above about 10 nM; inconclusive means between about 1.1 nM and that limit
#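 Read-out is intrinsic compound fluorescence at 480/540 nm (excitation/emission), expressed as dye-equivalent concentration using a fluorescein standard series run on every plate. Compounds sat 15 min at room temperature in 100 mM Tris, pH 8.0.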
# Numbers stand for hits; n = inactive; u = inconclusive; ! = repeats disagree. Unless noted, how the calls were made is not given here.
SMILES,Rhodamine autofl,Resorufin autofl,TexasRed autofl,A647 autofl,A488 autofl,Fluorescein autfl
CN1C(=O)C(Cc2c[nH]c3ccccc23)C(=O)N(C)C1=O,1.4e-08M,1e-08M,u,n,u,3.4e-08M
CC(C)[C@@]1(NC(=O)[C@@H]2C[C@H]3c4cccc5[nH]cc(c45)C[C@@H]3N(C)C2)O[C@]2(O)[C@H]3CCCN3C(=O)[C@H](Cc3ccccc3)N2C1=O,n,n,u,n,n,n
CC[C@H](CO)NC(=O)[C@@H]1C=C2c3cccc4c3c(cn4C)C[C@@H]2N(C)C1,n,n,n,n,n,1.5e-08M
O=C(O)[C@@H](O)[C@@H](O)[C@@H]1[O][Sb][O][C@@H]1CO,n,n,n,n,n,n
CCN(CC)c1ccc(N=Cc2c(O)n(CCC3=CCCCC3)c(=O)[nH]c2=O)cc1,n,n,n,n,u,9.3e-08M
Ic1ccccc1CN[C@@H]1C2CCN(CC2)[C@H]1C(c1ccccc1)c1ccccc1,n,n,n,n,n,n
Nc1c(C(=O)NCCN2CCOCC2)c2nc3ccccc3nc2n1Cc1ccco1,n,n,n,n,n,1.9e-08M
CCN(CC)C(=O)N[C@H]1C=C2c3cccc4[nH]cc(c34)C[C@@H]2N(C)C1,n,n,u,n,u,5e-08M
COCCNC(=O)c1c(NC(=O)c2ccco2)n(Cc2ccccc2)c2nc3ccccc3nc12,n,n,n,n,n,1.1e-08M
NC(N)=Nc1ccc2[nH]c3c(c2c1)C[C@]1(O)[C@@H]2Cc4ccc(O)c5c4[C@]1(CCN2CC1CC1)[C@H]3O5,n,n,n,n,n,u
CSC([N-]/N=C/c1cccc(C)n1)=[S]=[Cu].CS[C@H]([S-])[N-]/N=C/c1cccc(C)n1,n,n,n,n,n,n
CC(C)C[C@H]1C(=O)N2CCC[C@@H]2[C@]2(O)O[C@](NC(=O)[C@H]3C=C4c5cccc6[nH]cc(c56)C[C@H]4N(C)C3)(C(C)C)C(=O)N12,n,n,n,n,n,1.3e-08M
C=C(C)[C@@H]1CN[C@H](C(=O)O)[C@H]1CC(=O)O,n,n,u,n,n,n
O=c1[nH]c(=O)n(CCC2=CCCCC2)c(O)c1C=NCCN1CCNCC1,n,n,n,n,n,n
Cc1c2ccncc2c(C)c2c1[nH]c1ccccc12,n,n,n,n,n,1.1e-08M!
COc1cc(C=C(C#N)C#N)cc(O)c1O,n,n,n,n,n,2.5e-08M
CC(C)(C)OC(=O)c1c(N)n(Cc2ccco2)c2nc3ccccc3nc12,n,n,n,n,n,2.8e-08M
CC(C)n1cc2c3c(cccc31)[C@@H]1C[C@H](C(=O)O[C@@H](C)[C@H](C)O)CN(C)[C@H]1C2,n,n,n,n,n,1.1e-08M
O=c1ccc2cc(O[C@@H]3O[C@@H](CO)[C@@H](O)[C@@H](O)[C@H]3O)c(O)cc2o1,n,n,n,n,n,n
C=CCn1c(O)c(C=NCCN(C)C)c(=O)[nH]c1=O,n,n,n,n,n,u
CCOC(=O)c1c(N)n(CCN2CCCCC2)c2nc3ccccc3nc12,n,n,n,n,n,n
C[C@@H]1[C@H]2C=C[C@@H]1[C@@H](c1c3ccc(=O)c(O)c-3oc3c(O)c(O)ccc13)[C@@H]2C(=O)O,n,n,n,n,n,u
c1ccc2c(c1)[nH]c1cnccc12,n,n,n,n,n,u
CN1CCN(c2ccc([N+](=O)[O-])c3[nH]o[n+](=O)c23)CC1,u,n,n,n,u,1.3e-07M
O=c1[nH]c(=O)n(-c2ccc(F)cc2)c(O)c1C=Nc1ccccc1N1CCCC1,n,n,n,n,u,4e-08M
SMILES,Rhodamine autofl,Resorufin autofl,TexasRed autofl,A647 autofl,A488 autofl,Fluorescein autfl
C=CCN1CCc2cccc3c2[C@@H]1Cc1ccc(O)c(O)c1-3,n,n,n,n,n,u
Nc1c(C(=O)NCCc2ccccc2)c2nc3ccccc3nc2n1CCN1CCOCC1,n,n,n,n,n,u
CC(C)C[C@H]1C(=O)N2CCC[C@@H]2[C@@]2(O)O[C@](NC(=O)[C@@H]3C=C4c5cccc6[nH]cc(c56)C[C@@H]4N(C)C3)(C(C)C)C(=O)N12,n,n,n,n,u,4.9e-08M
CN1CCc2cc3c(cc2[C@@H]1[C@H]1OC(=O)c2c1ccc1c2OCO1)OCO3,n,n,n,n,n,n
CN(C)c1ccc(N=Cc2c(O)n(CCC3=CCCCC3)c(=O)[nH]c2=O)cc1,n,n,u,n,n,1.4e-08M
COc1cc2ccccc2c2cc([N+](=O)[O-])oc12,n,n,n,n,u,4e-08M
C=CCn1c(O)c(C=Nc2ccc(N(CC)CC)cc2)c(=O)[nH]c1=O,n,n,n,n,n,1.4e-08M
O=C(CCCN1CCC2(CC1)C(=O)N(CCc1ccc(N=C=S)cc1)CN2c1ccccc1)c1ccc(F)cc1,n,n,n,n,n,u
Cc1ccc(-n2c(O)c(C=Nc3ccccc3N)c(=O)[nH]c2=O)cc1C,n,n,n,n,n,u
